Screening results as filed in PubChem.
NPR1 activator: GC-A (human) enzyme activation; activation, % at 10 µM; hit rate 0.14% among 370,000; HEK293 GC-A cells, cGMP TR-FRET, EC30 ANP; 0% at EC30 ANP, 100% saturating ANP; AID 1671463; in the data active = activation above about 40%
HIF activator: HIF pathway transcriptional activation; AID 1910; hit rate 0.32% among 300,000; U2OS HRE-luciferase reporter, luminescence; normalized: DMSO 0%, desferrioxamine 100%; activation, % at 7.5 µM (by protocol);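 active = mean activation of at least 10% of the iron chelator positive control signal, with at least half of replicates also reaching 10%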
NPR2 activator: GC-B (human) receptor activation; AID 1920062; HEK293-GC-B cells, CNP EC30, cGMP TR-FRET; 0% at EC30 CNP, 100% saturating CNP; P20594; activation, % at 10 µM; hit rate 0.11% among 370,000;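 active = activation at 10 µM reaching about 35% in either raw or pattern-adjusted values, limit read from the data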
proKLK7 act: activates the human kallikrein-7 zymogen; P49862; purified proKLK7, EDANS-DABCYL substrate fluorescence; 100% is mature enzyme control, 0% vehicle; activation, % at 7 µM; hit rate 0.9% among 370,000; AID 652039;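 active = activation above the mean of all tested compounds plus 3 SD, computed per campaign excluding outliers beyond control limits, cut at about 13% in these data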
Target sequence (P49862 whole entry, looked up): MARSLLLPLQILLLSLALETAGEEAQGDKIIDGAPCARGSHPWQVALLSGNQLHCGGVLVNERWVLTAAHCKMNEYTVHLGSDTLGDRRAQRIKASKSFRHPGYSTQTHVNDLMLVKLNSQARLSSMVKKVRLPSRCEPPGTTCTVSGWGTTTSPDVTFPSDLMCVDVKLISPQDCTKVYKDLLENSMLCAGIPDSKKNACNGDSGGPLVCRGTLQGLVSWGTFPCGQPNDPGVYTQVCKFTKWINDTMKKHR
Large screens that a line does not name were inactive. Rows were chosen to be rich in hits. Some 1.3% of all compounds tested hit in one or more screens of this group.

CCC[C@H]1[C@@H](NC(=O)c2ccc(C)cc2)CC[C@@]23CCCN2C(=O)CCC[C@@H]13	none (no result: HIF activator, proKLK7 act)
S=C1NC2=C(CCCC2=C2SCCS2)C(c2ccccc2)N1 (stereo not given)	HIF activator 69
Cn1c(SCC(=O)NCC2CCCO2)ncc(C(=O)Nc2ccc(Cl)cc2)c1=O (stereo not given)	NPR1 activator 45
C[C@@H](O[Si](c1ccccc1)(c1ccccc1)C(C)(C)C)[C@H]1C(=O)N[C@H](Cc2cn(S(=O)(=O)c3ccccc3)c3ccccc23)C(=O)N1C	none (no result: HIF activator, proKLK7 act)
CCOc1cc(/C=C2/C(=O)ON=C2C)ccc1OCc1ccccc1	NPR1 activator 43, NPR2 activator 37
Cc1ccc(N2C(=O)c3cccc4c([N+](=O)[O-])ccc(c34)C2=O)c2cccnc12	NPR2 activator 41
CCCCCCCC1CC(=O)C=C(C)C1C(=O)OCC (stereo not given)	HIF activator 81
COC(=O)C1=C(C)N(Cc2ccc(F)cc2)C(=S)NC1c1ccccc1 (stereo not given)	none (no result: HIF activator)
CN(C)c1cccc(C(=O)n2cc(C(=O)c3cc(F)ccc3O)cn2)c1	none
CC1=C(C(=O)N2CCOCC2)C(c2cc(C)ccc2C)NC(=S)N1 (stereo not given)	none
CCOC(=O)C1=C(C)NC(C)=C(C(=O)OCC)C1C(=O)OCC(=O)N(C)C1CCS(=O)(=O)C1 (stereo not given)	HIF activator 13
CC1CCCN(CCC(=O)c2ccccc2)C1 (stereo not given)	NPR1 activator 67 (no result: HIF activator)
CC(C)(C)c1ccc(-c2nnc(SCC(=O)Nc3ccc(S(=O)(=O)Nc4nccs4)cc3)n2Cc2ccco2)cc1	none (no result: HIF activator)
Cc1cccc(OCc2nnc(SCC(=O)N3CCCCC3)o2)c1	none
Cc1cc(=O)[nH]c(N/N=C/c2ccccn2)n1	HIF activator 40
CC1CN(c2nc3ccccn3c(=O)c2/C=C(\C#N)C(=O)N2CCOCC2)CC(C)O1 (stereo not given)	HIF activator 18
CN(CCS(=O)(=O)c1ccc(Cl)cc1)Cc1cccnc1	HIF activator 116
Cc1ccccc1CN(C)CC(=O)Nc1ccccc1Oc1ccccc1	none
N#Cc1ccc(-c2csc(NNC(=O)c3ccccc3)n2)cc1	none
O=c1[nH]c(CSc2nnnn2-c2ccc(Cl)cc2)nc2ccccc12	none
CC1=C(C(=O)N2CCOCC2)C(c2ccc(-c3ccccc3)cc2)NC(=S)N1 (stereo not given)	NPR1 activator 79, NPR2 activator 70
COc1ccc(CCNC(=O)CC(NC(=O)c2ccccc2Cl)c2ccccc2)cc1 (stereo not given)	HIF activator 46
COC(=O)[C@]12C[C@H](CC(=O)NCC34CC5CC(CC(C5)C3)C4)C(=O)N(Cc3ccc(Cl)cc3Cl)C1=C[C@H](C(C)(C)C)O[C@@H]2C	none (no result: HIF activator)
Cc1ccc(N(CC(=O)NCc2ccc(F)cc2)C(=O)c2snc(C(N)=O)c2N)cc1C	none
O=C(CN1C(=O)COc2ccc(Cl)cc21)Nc1ccc2c(c1)OCCO2	HIF activator 82
COc1cc(C(=O)NCCC(c2ccccc2)c2ccccc2)cc(OC)c1OC	NPR2 activator 118
CCOc1ccc(-c2cnc3cccnn23)cc1	none (no result: HIF activator)
Cc1nc(C)c(C(=O)N/N=C/c2cc(Br)ccc2O)s1	HIF activator 29
CCOc1cccc(/C=N/Nc2ccc(S(=O)(=O)N(CC)CC)cn2)c1O	HIF activator 9.8
CCN(C(=O)[C@@H](C)[C@@H](O)c1ccc2ccccc2c1)c1ccccc1	none (no result: HIF activator)
COc1ccc(CNC(=O)C[C@H]2C[C@H](C(=O)N3CCCCC3)[C@@]3(C)c4[nH]c5cc(-c6ccco6)ccc5c4CCN3C2=O)cc1OC	proKLK7 act 68 (no result: HIF activator)
CCn1nc(C(=O)OCC(=O)NC(C)C)c2ccccc2c1=O	HIF activator 38
c1ccc(CNc2c3ccccc3nc3ccccc23)cc1	HIF activator 20
O=C1N=c2ccccc2=C1c1sc(=S)n(-c2ccc(O)cc2)c1O	none
Cc1ccc(/C=N\Nc2nc3ccc(Cl)cc3[nH]2)o1	HIF activator 13
CC(C)(O)C1Cc2cc(/C=C/C(=O)O)c(O)cc2O1 (stereo not given)	none
NC(=O)CCCn1c(C(=O)c2cc(Cl)c(N)c(Cl)c2)c2ccc([N+](=O)[O-])cc2[n+]1[O-]	NPR2 activator 58
Cc1ccc(OCCn2c(CCNC(=O)C3CCCCCC3)nc3ccccc32)cc1	none (no result: HIF activator, proKLK7 act)
COc1ccc(-c2cccc(-c3nc4ccc(Cl)cn4c3NC3CCCCC3)c2)cc1	NPR1 activator 43, NPR2 activator 50 (no result: HIF activator)
COc1ccc(-n2c(SCC(=O)Nc3cc(C)on3)nc3c([nH]c4ccccc43)c2=O)cc1OC	NPR1 activator 72
Cc1ccc(C2Oc3ccccc3C3=C2C(c2cccs2)n2ncnc2N3)cc1 (stereo not given)	none
O=C(CN1CCOCC1)Nc1nc(-c2ccc(Cl)cc2)cs1	none
Cc1ccccc1N(C)C(=O)CN1CCN(c2nc(-c3ccccc3)cs2)CC1	none (no result: HIF activator)
C[C@H](O)Cc1cn(-c2cc3cc(C#Cc4ccsc4)ccc3oc2=O)nn1	NPR1 activator 47 (no result: HIF activator)
CC(C)C(=O)OCCCN1C(=O)CCC12CCC(c1ccccc1)CC2 (stereo not given)	none (no result: HIF activator)
CN(C)C(=O)COC(=O)c1ccccc1Nc1ccc(SC(F)F)cc1	NPR1 activator 42
O=C(c1cnn2c(C(F)(F)F)cc(-c3cccs3)nc12)N1CCN(Cc2ccccc2)CC1	NPR1 activator 51, NPR2 activator 46
O=S(=O)(c1ccccc1Br)N(Cc1cn(CC2CCCCC2)nn1)C1CC1	none (no result: HIF activator)
CCN(c1cccc(C)c1)S(=O)(=O)c1ccc2c3c(cccc13)C(=O)N2	none
c1cc(-c2ccoc2)n2ccnc2c1	none (no result: HIF activator)
COc1cccc(C2CC3(CC(C)(C)NC(=S)N3)Oc3cc(O)ccc32)c1 (stereo not given)	NPR1 activator 56
Cn1nnnc1N=N/C(=N/Nc1ccccc1)c1ccccc1	HIF activator 182
COc1ccc2[nH]c3c(c2c1)CCN[C@]31C(=O)N(c2ccccc2)c2ccccc21	none (no result: HIF activator)
CCN1C(=O)c2ccc(-c3nc4ccccc4c(=O)o3)cc2C1=O	none
O=C(NC1CCCCN(Cc2cccc(C(F)(F)F)c2)C1=O)c1ccc(COc2ccccc2)cc1 (stereo not given)	none (no result: HIF activator)
O=C(CN1CCc2onc(-c3ccc(-n4cc(-c5ccccc5)nn4)cc3)c2C1=O)N1CCOCC1	none (no result: HIF activator)
Cc1cc(=O)oc2c3c(cc(OCC(=O)Nc4ccc(CCO)cc4)c12)OC(C)(C)CC3	none
COc1ccc(-c2c(C)c3cc(O)ccc3oc2=O)cc1	none
Cc1cc(=O)oc2cc(NC(=O)c3cc(F)ccc3F)ccc12	none (no result: HIF activator)
